Measurements: PubChem BioAssay (EPA / NIEHS)
Calls of active or inactive are those of the source. How the source made its calls: active means hit-call score of the fitted dose curve at least 0.9, where 1 is the maximum; inactive means score below 0.9.

Experiments:
[1] = read-out: C-C motif chemokine 2 (Homo sapiens) (UniProt P13500); test: BSK_KF3CT_MCP1: BioMAP Diversity Plus: KF3CT Assay for Monocyte Chemoattractant Protein 1 (MCP1/CCL2) Biomarker Activity (AID 2283073); details: primary human keratinocytes with fibroblasts; actives raise or lower the signal
In short: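 Biomarker MCP-1 is measured by ELISA in primary human keratinocytes co-cultured with foreskin fibroblasts, 24 h after chemical treatment; DMSO serves as the negative control and activity baseline.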

[2] = read-out: Matrix Metallopeptidase 9 (MMP9), MMP9 (gene 4318); test: BSK_KF3CT_MMP9: BioMAP Diversity Plus: KF3CT Assay for Matrix Metallopeptidase 9 (MMP9) Biomarker Activity (AID 2283074); details: primary human keratinocytes with fibroblasts; actives raise or lower the signal;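 on AC50: MMP9 protein level quantified by ELISA in the co-culture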
In short: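 MMP-9 quantified by ELISA after 24 h chemical treatment of primary human skin keratinocyte/fibroblast co-cultures; gain or loss fitted against DMSO, with parallel SRB staining (0.1% SRB, 560 nm) for overt cytotoxicity.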

[3] = read-out: urokinase plasminogen activator (uPA), PLAU (gene 5328); test: BSK_KF3CT_uPA: BioMAP Diversity Plus: KF3CT Assay for urokinase plasminogen activator (uPA) Biomarker Activity (AID 2283075); details: primary human keratinocytes with fibroblasts; actives raise or lower the signal
In short: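 ELISA read-out of uPA 24 h after dosing human skin keratinocytes co-cultured with foreskin fibroblasts. Signal change fitted both ways relative to DMSO; sulforhodamine B on parallel cultures marks overt cytotoxicity.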

CD40, CD40 (gene 958) = test: BSK_LPS_CD40: BioMAP Diversity Plus: LPS Assay for CD40 Biomarker Activity (AID 2283076); details: primary human HUVEC with PBMC; actives raise or lower the signal
In short: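 Using a multiplexed primary human co-culture (umbilical vein endothelium plus PBMC), CD40 was read by ELISA 24 h after dosing, with cytotoxicity tracked by sulforhodamine B staining of parallel cultures and activity fitted bidirectionally versus DMSO.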

[4] = read-out: E-selectin (Homo sapiens) (UniProt P16581); test: BSK_LPS_Eselectin: BioMAP Diversity Plus: LPS Assay for Eselectin Biomarker Activity (AID 2283077); details: primary human HUVEC with PBMC; actives raise or lower the signal
In short: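 Dose chemical onto LPS-driven HUVEC/PBMC co-culture; after 24 h, run ELISA for E-selectin; fit up- and down-going responses relative to DMSO control.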

[5] = read-out: Interleukin-8 (IL8), CXCL8 (gene 3576); test: BSK_LPS_IL8: BioMAP Diversity Plus: LPS Assay for Interleukin-8 (IL8) Biomarker Activity (AID 2283078); details: primary human HUVEC with PBMC; actives raise or lower the signal
In short: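 In this LPS system, chemical-treated human umbilical vein endothelium/PBMC co-cultures were harvested at 24 h for IL-8 ELISA.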

[6] = BSK_LPS_SRB: Viability Assessment in the BioMAP Diversity Plus: LPS Assay (AID 2283079); details: primary human HUVEC with PBMC;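 further: total protein by sulforhodamine B absorbance as a cytotoxicity measure; measured one day after compound addition; fitted in both directions against DMSO so loss or gain of signal counts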
In short: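 Cytotoxicity endpoint in human endothelial–PBMC co-culture: 24 h exposure, then SRB (0.1%) staining, 560 nm read.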

[7] = read-out: Interleukin-1 alpha (IL1a), IL1A (gene 3552); test: BSK_LPS_IL1a: BioMAP Diversity Plus: LPS Assay for Interleukin-1 alpha (IL1a) Biomarker Activity (AID 2283080); details: primary human HUVEC with PBMC; actives raise or lower the signal
In short: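 Primary human HUVEC and PBMC co-culture stimulated with LPS is dosed and harvested at 24 h. Both increases and decreases in ELISA-measured IL-1a are scored relative to DMSO.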

[8] = read-out: Monocyte Chemoattractant Protein-1 (MCP1), CCL2 (gene 6347); test: BSK_LPS_MCP1: BioMAP Diversity Plus: LPS Assay for Monocyte Chemoattractant Protein-1 (MCP1) Biomarker Activity (AID 2283081); details: primary human HUVEC with PBMC; actives raise or lower the signal;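 on AC50: secreted MCP-1 protein quantified by ELISA in culture supernatant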
In short: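 Values derive from bidirectional fitting against DMSO of ELISA-measured MCP-1 in a human primary endothelial and mononuclear cell co-culture, 24 h after chemical addition under LPS activation.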

[9] = BSK_LPS_PGE2: BioMAP Diversity Plus: LPS Assay for Prostaglandin E2 (PGE2) Biomarker Activity (AID 2283082); details: primary human HUVEC with PBMC; actives raise or lower the signal;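 on AC50: secreted prostaglandin E2 measured by ELISA in LPS-stimulated co-culture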
In short: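 ELISA read-out of PGE2 from human umbilical vein endothelial cells co-cultured with peripheral blood mononuclear cells under LPS, 24 h post-dose. Gain or loss of signal scored relative to DMSO baseline.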

E-selectin (Homo sapiens), sequence (P16581 whole entry, looked up): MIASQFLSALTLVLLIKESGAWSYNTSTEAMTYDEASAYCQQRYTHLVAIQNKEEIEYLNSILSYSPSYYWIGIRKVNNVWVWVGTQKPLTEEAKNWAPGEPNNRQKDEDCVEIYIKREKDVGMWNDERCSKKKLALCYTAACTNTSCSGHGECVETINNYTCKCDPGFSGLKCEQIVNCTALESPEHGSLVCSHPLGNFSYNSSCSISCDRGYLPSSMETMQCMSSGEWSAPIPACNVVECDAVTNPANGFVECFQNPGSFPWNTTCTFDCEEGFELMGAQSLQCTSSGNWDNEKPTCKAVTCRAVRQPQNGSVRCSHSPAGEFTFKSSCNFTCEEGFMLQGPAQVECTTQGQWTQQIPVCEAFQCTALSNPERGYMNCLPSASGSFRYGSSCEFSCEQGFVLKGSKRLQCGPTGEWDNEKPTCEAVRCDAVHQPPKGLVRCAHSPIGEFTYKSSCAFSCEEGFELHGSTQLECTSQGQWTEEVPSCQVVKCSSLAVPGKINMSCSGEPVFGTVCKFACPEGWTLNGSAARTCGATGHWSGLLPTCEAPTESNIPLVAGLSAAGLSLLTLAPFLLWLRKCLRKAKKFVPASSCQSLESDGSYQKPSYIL

Compound: CN1C(=O)N(c2ccccc2Br)Cc2cnc(Nc3ccc4c(c3)OCC(CO)O4)nc21 (stereo unspecified)
- AC50 [1]: 31 µM (active)
- AC50 [2]: 6.07 µM (active)
- AC50 [3]: 12.4 µM (active)
- AC50 (CD40, CD40 (gene 958)): 7.42 µM (active)
- AC50 [4]: 7.07 µM (active)
- AC50 [5]: 6.07 µM (active)
- AC50 [6]: 4.68 µM (active)
- AC50 [7]: 9.1 µM (active)
- AC50 [8]: 5.19 µM (active)
- AC50 [9]: 3.63 µM (active)

Compound: Cc1ccc2oc(CN(Cc3ccccc3)C(=O)Nc3c(F)cc(F)cc3F)c(-c3ccc(Cl)cc3)c2c1
- outcome [1]: inactive
- outcome [2]: inactive
- outcome [3]: inactive
- outcome (CD40, CD40 (gene 958)): inactive
- outcome [4]: inactive
- outcome [5]: inactive
- outcome [6]: inactive
- outcome [7]: inactive
- outcome [8]: inactive
- outcome [9]: inactive

Compound: O=C(Nc1ccc(Cl)cc1)Nc1ccc(Cl)c(Cl)c1
- outcome [1]: inactive
- AC50 [2]: 1.49 µM (active)
- outcome [3]: inactive
- AC50 (CD40, CD40 (gene 958)): 2.42 µM (active)
- AC50 [4]: 2.15 µM (active)
- AC50 [5]: 1.74 µM (active)
- AC50 [6]: 2.03 µM (active)
- AC50 [7]: 3.86 µM (active)
- AC50 [8]: 3.51 µM (active)
- AC50 [9]: 1.9 µM (active)

Compound: CCCCCCCCOC(=O)c1cc(O)c(O)c(O)c1
- AC50 [1]: 27.4 µM (active)
- AC50 [2]: 8.92 µM (active)
- AC50 [3]: 18.2 µM (active)
- AC50 [4]: 36.6 µM (active)
- AC50 [5]: 24.6 µM (active)
- AC50 [6]: 25.6 µM (active)
- AC50 [7]: 20 µM (active)
- AC50 [8]: 26.7 µM (active)
- AC50 [9]: 5.32 µM (active)

Compound: CCCCCCCCCCCCO
- AC50 [1]: 35 µM (active)
- AC50 [2]: 33 µM (active)
- AC50 [3]: 30.4 µM (active)
- outcome (CD40, CD40 (gene 958)): inactive
- AC50 [4]: 19.8 µM (active)
- outcome [5]: inactive
- AC50 [6]: 30.4 µM (active)
- AC50 [7]: 36.3 µM (active)
- AC50 [8]: 34.8 µM (active)
- outcome [9]: inactive

Compound: OCCO
- outcome [2]: inactive
- outcome [3]: inactive
- outcome (CD40, CD40 (gene 958)): inactive
- outcome [4]: inactive
- outcome [5]: inactive
- outcome [6]: inactive
- outcome [7]: inactive
- outcome [8]: inactive
- outcome [9]: inactive

Compound: COCC(C)OCC(C)OCC(C)O (stereo unspecified)
- outcome [1]: inactive
- outcome [2]: inactive
- outcome [3]: inactive
- outcome (CD40, CD40 (gene 958)): inactive
- outcome [4]: inactive
- outcome [5]: inactive
- outcome [6]: inactive
- outcome [7]: inactive
- outcome [8]: inactive
- outcome [9]: inactive

Compound: CCCCCCCCN(C)CCCCCCCC
- outcome [1]: inactive
- outcome [2]: inactive
- outcome [3]: inactive
- outcome (CD40, CD40 (gene 958)): inactive
- outcome [4]: inactive
- outcome [5]: inactive
- outcome [6]: inactive
- outcome [7]: inactive
- outcome [8]: inactive
- outcome [9]: inactive

Compound: CCCCCCCC[Si](OCC)(OCC)OCC
- outcome [1]: inactive
- AC50 [2]: 27.6 µM (active)
- outcome [3]: inactive
- outcome (CD40, CD40 (gene 958)): inactive
- outcome [4]: inactive
- outcome [5]: inactive
- outcome [6]: inactive
- outcome [7]: inactive
- outcome [8]: inactive
- outcome [9]: inactive

Compound: Cc1ccc(C(C)C)cc1
- outcome [1]: inactive
- outcome [2]: inactive
- outcome [3]: inactive
- outcome (CD40, CD40 (gene 958)): inactive
- outcome [4]: inactive
- outcome [5]: inactive
- outcome [6]: inactive
- outcome [7]: inactive
- outcome [8]: inactive
- outcome [9]: inactive

Compound: O=c1[nH]sc2ccccc12
- AC50 [1]: 30.4 µM (active)
- AC50 [2]: 31.2 µM (active)
- AC50 [3]: 33 µM (active)
- AC50 (CD40, CD40 (gene 958)): 7.06 µM (active)
- AC50 [4]: 25.9 µM (active)
- AC50 [5]: 22.1 µM (active)
- AC50 [6]: 25.7 µM (active)
- AC50 [7]: 8.77 µM (active)
- AC50 [8]: 17.6 µM (active)
- AC50 [9]: 3.94 µM (active)

Compound: Cc1cc(F)ccc1-c1cc(N2CC[C@@H](O)[C@H]2CO)ncc1N(C)C(=O)C(C)(C)c1cc(C(F)(F)F)cc(C(F)(F)F)c1
- AC50 [1]: 14.9 µM (active)
- AC50 [2]: 12.3 µM (active)
- AC50 [3]: 12.7 µM (active)
- AC50 (CD40, CD40 (gene 958)): 8.65 µM (active)
- AC50 [4]: 11.3 µM (active)
- AC50 [5]: 10.8 µM (active)
- AC50 [6]: 11.3 µM (active)
- AC50 [7]: 9.95 µM (active)
- AC50 [8]: 10.8 µM (active)
- outcome [9]: inactive

Compound: CC(C)(C)c1cc(/C=C2\SC(N)=NC2=O)cc(C(C)(C)C)c1O
- AC50 [1]: 6.59 µM (active)
- AC50 [2]: 9.79 µM (active)
- AC50 [3]: 12.5 µM (active)
- AC50 (CD40, CD40 (gene 958)): 13 µM (active)
- AC50 [4]: 27.2 µM (active)
- AC50 [5]: 20 µM (active)
- AC50 [6]: 26.4 µM (active)
- AC50 [7]: 11.5 µM (active)
- AC50 [8]: 26.9 µM (active)
- AC50 [9]: 0.186 µM (active)

Compound: O=C=NCCCCCCN=C=O
- outcome [1]: inactive
- outcome [2]: inactive
- outcome [3]: inactive
- outcome (CD40, CD40 (gene 958)): inactive
- outcome [4]: inactive
- outcome [5]: inactive
- outcome [6]: inactive
- outcome [7]: inactive
- outcome [8]: inactive
- outcome [9]: inactive

Compound: CCCCCc1ccc(N)cc1
- outcome [1]: inactive
- AC50 [2]: 13.7 µM (active)
- outcome [3]: inactive
- outcome (CD40, CD40 (gene 958)): inactive
- outcome [4]: inactive
- outcome [5]: inactive
- outcome [6]: inactive
- outcome [7]: inactive
- outcome [8]: inactive
- AC50 [9]: 12 µM (active)

Compound: O=C(O)Cn1c(=O)n(Cc2ccc(Br)cc2F)c(=O)c2ccc(Cl)cc21
- outcome [1]: inactive
- outcome [2]: inactive
- outcome [3]: inactive
- outcome (CD40, CD40 (gene 958)): inactive
- outcome [4]: inactive
- outcome [5]: inactive
- outcome [6]: inactive
- outcome [7]: inactive
- outcome [8]: inactive
- AC50 [9]: 10.5 µM (active)

Compound: c1ccc(C[n+]2cccc3ccccc32)cc1
- outcome [1]: inactive
- outcome [2]: inactive
- outcome [3]: inactive
- outcome [4]: inactive
- outcome [5]: inactive
- outcome [6]: inactive
- outcome [7]: inactive
- outcome [8]: inactive
- outcome [9]: inactive

Compound: O=C(O)c1ccccc1-n1cc(C(=O)O)c(=O)c2cc(Nc3c(F)cc(F)cc3Cl)c(Cl)cc21
- outcome [1]: inactive
- outcome [2]: inactive
- outcome [3]: inactive
- outcome (CD40, CD40 (gene 958)): inactive
- outcome [4]: inactive
- outcome [5]: inactive
- outcome [6]: inactive
- outcome [7]: inactive
- outcome [8]: inactive
- outcome [9]: inactive

Compound: CC1(C)NC(=O)N(c2ccc([N+](=O)[O-])c(C(F)(F)F)c2)C1=O
- outcome [1]: inactive
- outcome [2]: inactive
- outcome [3]: inactive
- outcome [4]: inactive
- outcome [5]: inactive
- outcome [6]: inactive
- outcome [7]: inactive
- outcome [8]: inactive
- outcome [9]: inactive
